RORgamma inh: ROR gamma (mouse) transcription inhibition | P51450 | Drosophila S2 Gal4-RORgamma UAS-luciferase reporter, 20 h | Potency, µM (highest dose often 53.6 µM), actives largely listed as inhibitors | 310,000 compounds, 5.4% hits; further: nearly all actives have a fitted effect of over 60% in size
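A Gal4/UAS one-hybrid system in insect cells: metallothionein-promoter Gal4–ROR gamma fusion plus Photinus luciferase reporter. Copper sulfate 700 uM final, 20 hr ambient incubation, luminescent detection after 10 min with reagent.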
TDP1 inh: TDP1 (human) enzyme inhibition; 350,000 compounds, 0.28% hits; AID 485290; recombinant TDP1, AlphaScreen DNA substrate cleavage; Potency, µM (series often up to 130 µM), actives largely listed as inhibitors; Q9NUW8; further: nearly all actives have a fitted effect of over 40% in size
Target sequence (Q9NUW8 whole entry, looked up): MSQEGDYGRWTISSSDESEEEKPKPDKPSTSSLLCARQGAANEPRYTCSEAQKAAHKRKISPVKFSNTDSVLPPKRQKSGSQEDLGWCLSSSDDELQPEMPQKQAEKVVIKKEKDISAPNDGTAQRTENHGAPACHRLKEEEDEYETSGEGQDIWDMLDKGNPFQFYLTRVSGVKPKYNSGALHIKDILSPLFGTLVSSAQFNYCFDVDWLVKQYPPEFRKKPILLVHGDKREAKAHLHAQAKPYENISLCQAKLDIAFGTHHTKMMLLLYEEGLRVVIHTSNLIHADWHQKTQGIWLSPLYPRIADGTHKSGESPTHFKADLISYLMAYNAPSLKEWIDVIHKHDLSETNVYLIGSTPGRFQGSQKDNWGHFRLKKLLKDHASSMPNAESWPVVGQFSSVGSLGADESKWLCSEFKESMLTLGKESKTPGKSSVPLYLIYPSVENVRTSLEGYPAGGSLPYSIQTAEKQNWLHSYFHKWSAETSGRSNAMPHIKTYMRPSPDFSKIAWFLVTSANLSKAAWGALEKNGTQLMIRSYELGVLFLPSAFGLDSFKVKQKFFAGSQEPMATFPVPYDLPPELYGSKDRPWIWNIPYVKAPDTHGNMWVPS
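Here, a 5' biotin and 3' phosphotyrosine-FITC DNA oligonucleotide reports Tdp1 activity: intact substrate bridges AlphaScreen beads, while cleavage leaves a 3' phosphate and drops signal. All incubations at room temperature.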
TDP1 cell CPT: DT40-hTDP1 cell growth loss with CPT; Potency, µM (top dose mostly 46.2 µM), usual class: inhibitors; 420,000 compounds, 12% hits; AID 686979; chicken DT40 Tdp1-/-;hTDP1 cells + 20 nM CPT, ATP luminescence, 48 h; further: nearly all actives have a fitted effect of over 55% in size
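Chicken DT40 Tdp1-/- cells stably complemented with human TDP1 were seeded at 400 cells/well in medium containing 20 nM camptothecin, exposed to pin-transferred compounds, and grown at 37 °C for at least 48 hr. Viability was read as ATP luminescence.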
Gal4-VP16 FLuc: Gal4-VP16 reporter inhibition counter-screen. Drosophila S2 Gal4-VP16 UAS-luciferase, luminescence, 20 h. Potency, µM (series often up to 53.6 µM), most hits filed as inhibitors. 310,000 compounds, 3.5% hits. AID 2546;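 further: Gal4-VP16 expression switched on by copper sulfate through the metallothionein promoter; nearly all actives have a fitted effect of over 50% in size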
DT40 TDP1 no CPT: qHTS for Inhibitors of human tyrosyl-DNA phosphodiesterase 1 (TDP1): qHTS in cells in absence of CPT | DT40 Tdp1-/- hTDP1 cells, no CPT, ATP luminescence, 48 h | Potency, µM (highest dose often 46.2 µM), usual class: inhibitors | 420,000 compounds, 15% hits | AID 686978, 2013; further: nearly all actives have a fitted effect of over 55% in size
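Readout: luminescence from CellTiter-Glo after 30 min in the dark at RT. Cells: DT40 Tdp1-/- with stable hTDP1, 400/well. Exposure: compounds alone, ≥48 hr, 37 °C.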
A number is an active result; - = inactive; ? = inconclusive; . = no result given; [ ] = remark or other dose. Compounds with a hit are over-represented: about 19% of the library has one in this group of screens. The call rests on the fitted dose curve; in most records, active means well fitted curve in the direction sought with a large enough effect; inconclusive means small, poorly fitted or top-dose-only effect, or another doubt; inactive means no such curve, though single readings can be large; an effect the other way counts as inactive or inconclusive.

SMILES	RORgamma inh	TDP1 inh	TDP1 cell CPT	Gal4-VP16 FLuc	DT40 TDP1 no CPT
O=C1c2ccccc2-c2onc3c(NCCO)cc(NC4CCCCC4)c1c23	.	-	18µM	.	?
CN(C)c1ccc(CNC(=O)CCC(=O)N2Cc3ccccc3Oc3ncccc32)cc1	.	-	?	.	?
COc1ccccc1-c1nc(NCc2cnc(C)cn2)c2ccccc2n1	-	.	16.4µM	-	?
Cc1cccc(NC(=O)CSc2ccc(C(N)=O)cc2[N+](=O)[O-])c1C	-	-	?	-	-
CCNc1ncc2ncc(=O)n(Cc3ccc(F)cc3)c2n1	-	.	18µM	-	?
OC(COc1cc(Cl)c(Cl)cc1Cl)CN1CCN(c2ncccn2)CC1 (stereo not given)	-	-	18µM	-	?
Cc1ccccc1N1C(=O)c2cccc3c(N(C)CCO)ccc(c23)C1=O	11µM	-	?	-	-
O=C(CSc1nnc(-c2ccco2)o1)c1ccccc1Cl	4µM	-	-	?	-
CCN(C(=O)COC(=O)C1CCN(S(=O)(=O)c2ccc3c(c2)OCCO3)CC1)C1CCCCC1	.	-[0.505 µM]	-	.	-
CCCCN(CC)C(=O)c1nn(-c2ccc(OC)cc2)c(=O)c2c1c1ccccc1n2C	.	-	?	.	23µM
CCOC(=O)Cn1c(-c2nonc2NC(=O)c2ccccc2F)nc2ccccc21	-	-	-	-	-
CC(=O)c1ccc(N2CCN(C(=O)CCS(=O)(=O)c3ccc4c(c3)CCN4C(C)=O)CC2)cc1	-	-	21µM	?	?
Cc1ccc(CN2CC(C(=O)N3CCN(S(=O)(=O)c4ccc(C)cc4C)CC3)CC2=O)cc1 (stereo not given)	.	-	-	.	-
O=C(N/N=C/c1cccn1-c1ccccc1)c1ccncc1	3.5µM	-	-	20µM	-
O=C(c1ccco1)N1CCN(C(c2cccs2)c2sc3ncnn3c2O)CC1 (stereo not given)	-	-	-	-	-
COc1cc(C(C(=O)NC2CCCC2)N(Cc2ccco2)C(=O)c2snc(C(N)=O)c2N)cc(OC)c1OC (stereo not given)	-	-	-	?	?
Cc1cc(C)c2c(n1)sc1c(O)cc(=O)[nH]c12	-	22.4µM	-	-	-
COc1ccc(C(=O)OCC(=O)Nc2nnc(-c3ccccc3)o2)cc1	3.98µM	-	?	5.01µM	-
O=C(CSc1nc2nc3c(cc2c(=O)n1-c1ccccc1)CCCC3)Nc1ccccc1	-	-	?	-	?
O=c1c(Cc2ccc(Cl)cc2)c(O)ccn1Cc1cccc(Cl)c1	?	-	-	-	?
Cn1cc(C(=O)N/N=C/C2=C(N3CCOCC3)C(=C\c3ccccc3)/CC2)ccc1=O	-	-	?	-	?
O=C(NC(=O)c1ccccc1O)c1ccc(C(F)(F)F)cc1	?	.	11.6µM	8.91µM	7.31µM
COc1ccc(C(=O)c2sc3nc4c(c(C(F)(F)F)c3c2N)CN(C(C)=O)CC4)cc1OC	.	-	18µM	.	16µM
CCc1ccc(CNC(=O)c2c(C)oc3ncnc(N4CCOCC4)c23)cc1	.	-	13µM	.	?
CCn1ccc(C(=O)NC2=NCCS2)n1	-	-	-	-	?
SMILES	RORgamma inh	TDP1 inh	TDP1 cell CPT	Gal4-VP16 FLuc	DT40 TDP1 no CPT
COc1cc(C(=O)Nc2c(C(=O)O)[nH]c3ccc(Br)cc23)cc(OC)c1OC	-	.	-	-	-
O=C(CCS(=O)(=O)c1ccc2c(c1)NC(=O)CS2)NCc1cccs1	-	-	-	-	-
Cc1ccc(O)c(C(=O)c2cc(C#N)c(=O)n(C(C)c3ccccc3)c2)c1 (stereo not given)	-	-	?	?	15µM
C/C(=N\N1CCN(c2ccc(Cl)cc2)CC1)c1cccc([N+](=O)[O-])c1	-	-	-	-	?
COc1ccc(NC(=O)c2nc[nH]c2C(=O)NCC(=O)OC(C)(C)C)cc1	?	-	?	?	?
CSc1ccccc1NC(=O)CNCCCN1CCOCC1	-	-	-	-	?
O=C(Nc1cccc(C(=O)OCc2cc(=O)n3c4c(sc3n2)CCCC4)c1)c1ccc(Cl)cc1	.	-	?	.	-
CN(C)CCOC(=O)c1sc2ccccc2c1Cl	-	-	-	-	-
COCOCCn1cc(CN2CCS(=O)(=O)N(Cc3ccc(-c4ccc(OC)nc4)cc3)C(C(C)C)C2=O)nn1 (stereo not given)	.	.	13µM	.	8.2µM
COc1ccc2[nH]c3c(c2c1)CCN1C(=O)N([C@@H](C)C(=O)NCc2c(F)cccc2Cl)C(=O)[C@]31C	-	.	18.4µM	-	?
